Experimental findings from PubChem BioAssay are described below.

Several values for one entry are separate records, joined by “and”; a condition that tells them apart may be missing. Identical values can stand only once. Activity calls are given as the source filed them.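 The calls were made as follows, unless noted: active = thallium flux through the channel raised or lowered by more than 3 SD from vehicle-only wells, actives on both sides; inactive = the rest.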

Assay [1] in a line: stimulators of nuclear beta-catenin in C2C12, primary screen, imaging, WNT3A-conditioned medium, mouse C2C12, NPC library (AID 1117326; in the data active = nuclear beta-catenin stimulation mostly above about 4.2%, no sharp cut-off; inactive = mostly below about 10%). The conditions noted are these: stronger effect = higher value.
Assay [2] can be described thus: stimulators of insulin release from INS-1E, primary screen, cell-based, 5 mM glucose, NPC library (AID 1117329;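 active = compound raises insulin release from rat beta cells at 5 mM glucose, no numeric limit stated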). The conditions noted are these: rat INS-1E insulin secretion, at 10 µM, stronger effect = higher value.
A short description of assay [3]: growth inhibition of GSK3B-pretreated HCT116 cells – cell-based, CellTiter-Glo, 0.2 to 20 µM (AID 1117336;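 active = compounds lowering colon cancer cell viability after pretreatment blocking the GSK3B kinase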). The conditions noted are these: HCT116 viability after GSK3B inhibitor, at 20 µM, stronger effect = higher value.
A short description of assay [4]: inhibition of endothelial tube formation, primary screen, imaging, VEGF stimulated, CD31 staining, tube area, NPC library (AID 1117340;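 active = compound that reduces growth-factor-driven endothelial tube area in a mixed cell culture, no cutoff stated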). The conditions noted are these: VEGF-stimulated ADSC/ECFC co-culture, at 10 µM, stronger effect = higher value.
Assay [5] in a line: glucagon-like peptide 1 release enhancers, primary assay, NCI-H716 cell line, NPC library (AID 1117341;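 active = compound raises GLP1 secretion from the human gut endocrine cells, with no numeric limit stated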). The settings on record: NCI-H716 cells, at 10 µM, stronger effect = higher value.
The nature of assay [6]: HCT116 colon cancer cell growth inhibition, primary screen, CellTiter-Glo luminescence, NPC library (AID 1117342;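 active = compounds that lower survival of HCT116 colon cancer cells in the luminescence readout, no numeric limit stated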). The settings on record: at 20 µM (top of the series).
A short description of assay [7]: CellTiter-Glo luminescent readout of SW480 viability loss, NPC library primary (AID 1117343;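 active = compounds that lower viability of the colon cancer cells in the luminescence readout, with no numeric limit stated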). The conditions noted are these: CellTiter-Glo luminescence; at 20 µM (top of the series). For orientation: ATP-based viability assays read luminescence as a measure of living cells.
The nature of assay [8]: decreased DLD-1 cellular survival, CellTiter-Glo luminescent readout, NPC compound collection, primary HTS (AID 1117346;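 active = compounds that lower survival of DLD-1 colon cancer cells in the luminescence readout, no cutoff given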). The conditions noted are these: DLD-1 viability, CellTiter-Glo luminescence; at 20 µM (top of the series).
In assay [9] the target is 6-phosphogluconate dehydrogenase, decarboxylating (Homo sapiens) (UniProt P52209). Briefly: 6PGD enzyme inhibitors, primary screen, biochemical, human, recombinant enzyme, NADPH absorbance (AID 1159550;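 active = at least 20% inhibition of 6-phosphogluconate dehydrogenase activity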). The conditions noted are these: recombinant 6PGD, NADPH absorbance 341 nm; at 10 µM; stronger effect = higher value.
Sequence of 6-phosphogluconate dehydrogenase, decarboxylating (Homo sapiens) (P52209 whole entry, looked up): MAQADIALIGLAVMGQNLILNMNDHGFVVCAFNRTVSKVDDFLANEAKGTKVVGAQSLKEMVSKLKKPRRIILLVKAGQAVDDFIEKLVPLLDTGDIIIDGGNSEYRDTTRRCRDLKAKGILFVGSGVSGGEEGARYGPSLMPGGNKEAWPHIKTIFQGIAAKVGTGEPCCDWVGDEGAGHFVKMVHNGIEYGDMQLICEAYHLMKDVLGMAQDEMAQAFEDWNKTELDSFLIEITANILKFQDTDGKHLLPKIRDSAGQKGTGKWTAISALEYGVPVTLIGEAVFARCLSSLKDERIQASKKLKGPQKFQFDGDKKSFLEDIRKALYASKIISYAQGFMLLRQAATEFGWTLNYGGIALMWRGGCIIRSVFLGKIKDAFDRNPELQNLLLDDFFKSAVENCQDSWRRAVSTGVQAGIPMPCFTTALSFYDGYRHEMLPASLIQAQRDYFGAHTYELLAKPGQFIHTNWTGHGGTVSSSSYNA
The nature of assay [10]: modulation of C. elegans fzo-1 (AID 1259413; call rule not given here;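 also: fzo-1 mutant C. elegans worms in liquid wells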). The settings on record: C. elegans fzo-1 modulator screen, mean read-out; stronger effect = higher value.
Assay [11] is described as follows: differential killing of epithelial or mesenchymal cells, primary screen, imaging, PC-3E GFP, TEM4-18 mCherry, co-culture (AID 1345086;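 active = compounds killing one labelled cell type while sparing the other, by normalised counts and ratio limits, not self-fluorescent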;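 as to all read-outs here: cells exposed to compound for 72 h before imaging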;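 as to red/green cell ratio (normalised): normalised mesenchymal count divided by normalised epithelial count so high means epithelial killing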). The conditions noted are these: imaging cell counts, at 1 µM; for red/green cell ratio (normalised): actives lie on both sides, counts scaled to control wells, 1 = unselective.
The nature of assay [12]: survival rescue of mitochondrial mutant cells in low glucose, primary screen, MELAS cybrids, Rieske KO mouse fibroblasts, CellTiter-Glo (AID 1508586;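 active = mean z-score across replicates of 1.96 or higher in either the MELAS or the Rieske mutant cell line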;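 also: z relative to plate mean and SD of compound and empty wells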).
In assay [13] the target is NAD(+) hydrolase SARM1 (Homo sapiens) (UniProt Q6SZW1). Briefly: SARM1 TIR NADase inhibitors, cell lysate, NAD-Glo luminescence (AID 1508614;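 active = compound whose remaining NAD level is above about 45 nM, limit read from the data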;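 also: higher remaining NAD means stronger inhibition of SARM1 NADase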). The settings on record: SAM-TIR HEK293T lysate NADase, at 1 µM, stronger effect = higher value.
Sequence of NAD(+) hydrolase SARM1 (Homo sapiens) (Q6SZW1 whole entry, looked up, the tested form may be a part): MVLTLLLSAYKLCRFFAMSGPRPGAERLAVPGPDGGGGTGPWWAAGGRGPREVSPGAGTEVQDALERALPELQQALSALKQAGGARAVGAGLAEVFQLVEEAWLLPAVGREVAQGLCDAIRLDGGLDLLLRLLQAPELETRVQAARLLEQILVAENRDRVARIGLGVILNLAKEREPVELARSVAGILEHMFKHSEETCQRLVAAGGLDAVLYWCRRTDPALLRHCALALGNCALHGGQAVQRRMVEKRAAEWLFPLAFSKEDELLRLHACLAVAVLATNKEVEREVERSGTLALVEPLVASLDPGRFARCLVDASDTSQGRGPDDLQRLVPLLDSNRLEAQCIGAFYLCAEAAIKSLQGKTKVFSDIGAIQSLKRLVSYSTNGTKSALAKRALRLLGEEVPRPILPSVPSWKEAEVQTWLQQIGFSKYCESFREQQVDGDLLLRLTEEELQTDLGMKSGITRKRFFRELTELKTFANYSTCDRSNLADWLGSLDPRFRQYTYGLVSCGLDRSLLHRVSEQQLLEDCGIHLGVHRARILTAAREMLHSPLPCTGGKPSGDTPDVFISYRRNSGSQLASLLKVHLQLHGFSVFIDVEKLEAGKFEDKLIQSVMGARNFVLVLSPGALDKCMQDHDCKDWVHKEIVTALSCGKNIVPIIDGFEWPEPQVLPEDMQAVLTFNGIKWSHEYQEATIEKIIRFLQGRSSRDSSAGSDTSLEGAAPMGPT
The target in assay [14] is Mitogen-activated protein kinase 7 (Homo sapiens) (UniProt Q13164). Kind of assay: ERK5 transactivation activators in reporter cells, primary screen, cell-based, HTS (AID 1508626;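 active = luciferase signal above three times the same-plate solvent-only control wells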;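 also: luciferase driven by Gal4-ERK5 fusion binding five Gal4 sites before minimal TATA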). The conditions noted are these: HeLa Gal4-ERK5 transactivation, 18 h, at 5 µM, stronger effect = higher value.
Sequence of Mitogen-activated protein kinase 7 (Homo sapiens) (Q13164 whole entry, looked up, the tested form may be a part): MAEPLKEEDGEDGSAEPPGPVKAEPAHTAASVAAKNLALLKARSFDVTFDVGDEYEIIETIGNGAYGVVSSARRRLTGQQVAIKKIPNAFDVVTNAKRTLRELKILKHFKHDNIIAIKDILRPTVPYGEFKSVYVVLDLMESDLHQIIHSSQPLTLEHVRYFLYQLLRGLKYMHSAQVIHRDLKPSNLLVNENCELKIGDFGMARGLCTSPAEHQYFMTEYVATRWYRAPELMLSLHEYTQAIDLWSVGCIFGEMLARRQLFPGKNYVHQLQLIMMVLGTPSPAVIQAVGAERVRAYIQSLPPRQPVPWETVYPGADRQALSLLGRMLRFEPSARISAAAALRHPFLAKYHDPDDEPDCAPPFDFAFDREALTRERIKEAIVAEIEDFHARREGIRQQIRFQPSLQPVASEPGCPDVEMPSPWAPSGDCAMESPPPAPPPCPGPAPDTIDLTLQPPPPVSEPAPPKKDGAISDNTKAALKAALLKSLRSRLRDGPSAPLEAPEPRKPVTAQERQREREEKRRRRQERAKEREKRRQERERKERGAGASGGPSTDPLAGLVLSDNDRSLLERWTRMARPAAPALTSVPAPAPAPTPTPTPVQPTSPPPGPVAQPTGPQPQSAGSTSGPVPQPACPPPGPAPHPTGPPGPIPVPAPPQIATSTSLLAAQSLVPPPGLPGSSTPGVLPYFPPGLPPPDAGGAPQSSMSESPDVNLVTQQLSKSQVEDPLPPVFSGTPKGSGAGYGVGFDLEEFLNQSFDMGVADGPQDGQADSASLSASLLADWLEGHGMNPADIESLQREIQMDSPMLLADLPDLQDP
A further assay deals with F380Y. Kind of assay: modulators of BK channel variants, profiling panel, selectivity assay, cell-based, U2OS BacMam, thallium flux, beta subunits (AID 1259406).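 Also: initial slope of Thallos dye fluorescence rise after thallium is added; log ratio against the mean of 0.3% DMSO vehicle wells on the same plate.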 The settings on record: at 30 µM.
Another assay deals with F380Y/beta1. The description is as above. The conditions noted are these: at 30 µM.
The next assay relates to F380Y/beta2Delta. The description is as above. The settings on record: at 30 µM.
Setting [15] is: measured here: epithelial PC-3E GFP cell survival.
[16] abbreviates: measured here: mesenchymal TEM4-18 mCherry cell survival.
[17] abbreviates: MELAS cybrid survival, CellTiter-Glo 48 h, stronger effect = higher value.
The mark [18] stands for this setting: Rieske KO mouse fibroblast survival, CellTiter-Glo 72 h.

With `CCC1(c2ccccc2)C(=O)NCNC1=O`, the nuclear beta-catenin stimulation in assay [1] (at 10 µM) was 0.6% (inactive); in assay [1] (stimulation, at 2 µM), 1.4%. For the same compound, the insulin secretion stimulation in assay [2] is -2.2% (inactive). Besides, the viability decrease in assay [3] was -8.45% (inactive). For the same compound, in assay [4], the tube area decrease was 12.9% (inactive). Besides, the GLP1 secretion stimulation in [5] was -2% (inactive). In addition, the inhibition of viability in assay [6] was 1% (inactive). Besides, the values for the viability decrease (inhibition) in assay [7] and in assay [8] were -8.1% (inactive) and -8.9% (inactive), respectively. Besides, the inhibition (in general, the relative decrease from the control value, in per cent) in assay [9] is 14.9% (inactive). The mean signal in [10] was 235 (inactive). Also, in assay [11], the red/green cell ratio (normalised) was 1.02 (inactive). Besides, the normalised cell number amounted to 1.02 in assay [11] (setting [15]) and 1.05 in assay [11] (setting [16]). For the same compound, the z-score in [12] (setting [17]) is -0.279 (inactive) and 0.626 (inactive); in assay [12] (setting [18]), 0.595 and -0.386. For the same compound, the remaining NAD in assay [13] is 10 nM (inactive). Further, in assay [14], the luciferase signal is 60 AU (inactive). In addition, the values for the log fold change Tl+ flux with F380Y, with F380Y/beta1 and in the assay with F380Y/beta2Delta were -0.0227 (inactive), 0.00204 (inactive) and -0.0144 (inactive), respectively.

Consider `CN(C)c1ccc(C(=C2C=CC(=[N+](C)C)C=C2)c2ccccc2)cc1`, for which the nuclear beta-catenin stimulation in [1] (at 10 µM) was 4.5% (active); in assay [1] (stimulation, at 2 µM), 63.1%. The insulin secretion stimulation in [2] was 0.2% (inactive). Further, the viability decrease in assay [3] is 100% (active). The tube area decrease in assay [4] is 109% (active). The GLP1 secretion stimulation in assay [5] was 0.7% (inactive). The inhibition of viability in [6] is 99.7% (active). Besides, the viability decrease (inhibition) in assay [7] and in assay [8] was 102% (active) throughout.

In the case of `CCCCCCCCCCCCCCCCCC(=O)[O][Al]`, the nuclear beta-catenin stimulation in assay [1] (at 10 µM) is 0.2% (inactive); in assay [1] (stimulation, at 2 µM) it was -0.8%. Also, in [2], the insulin secretion stimulation was 0.8% (inactive). In addition, the viability decrease in assay [3] was 2.3% (inactive). Besides, the tube area decrease in assay [4] is -3.5% (inactive). The GLP1 secretion stimulation in assay [5] is -1.2% (inactive). For the same compound, in assay [6], the inhibition of viability is 5.4% (inactive). Also, the viability decrease (inhibition) in assay [7] is -3.6% (inactive); in assay [8], -0.7% (inactive).

Turning to `CC(C)NCC(O)c1ccc(O)c(O)c1` (stereo unspecified), the nuclear beta-catenin stimulation in [1] (at 10 µM) was -0.3% (inactive); in assay [1] (stimulation, at 2 µM), 1.9%. In addition, the insulin secretion stimulation in assay [2] is 1.4% (inactive). In addition, in [3], the viability decrease is 54.1% (active). Also, in [4], the tube area decrease was -8.1% (inactive). The GLP1 secretion stimulation in assay [5] was 6.8% (inactive). Besides, the inhibition of viability in [6] was 33.2% (inactive). The viability decrease (inhibition) was 28.5% (inactive) in assay [7] and 23.6% (inactive) in [8]. Further, the inhibition in [9] was -1.67% (inactive). The mean signal in [10] was 227 (inactive). The red/green cell ratio (normalised) in assay [11] is 1.26 (inactive). Moreover, the values for the normalised cell number in [11] (setting [15]) and in assay [11] (setting [16]) were 1.07 and 1.35, respectively. Moreover, the z-score in assay [12] (setting [17]) was -0.378 (inactive) and -0.294 (inactive); in [12] (setting [18]), 0.858 and -1.25. Also, the remaining NAD in assay [13] was 10 nM (inactive). Besides, the luciferase signal in assay [14] is 60 AU (inactive). Besides, the log fold change Tl+ flux with F380Y was 0.0351 (inactive); with F380Y/beta1, 0.0171 (inactive); with F380Y/beta2Delta, 0.061 (inactive).

With `CN(C)CCCN1c2ccccc2CCc2ccc(Cl)cc21`, the nuclear beta-catenin stimulation in assay [1] (at 10 µM) was 2.9% (inactive); in assay [1] (stimulation, at 2 µM) it was 2.5%. Further, in [2], the insulin secretion stimulation was 5.4% (inactive). For the same compound, the viability decrease in [3] was -53% (inactive). Also, the tube area decrease in assay [4] is 23.1% (inactive). For the same compound, the GLP1 secretion stimulation in [5] was 13.3% (inactive). Moreover, the inhibition of viability in [6] was 67.4% (active). In addition, the viability decrease (inhibition) is 61.1% (active) in [7] and 61.8% (active) in [8]. Besides, the inhibition in assay [9] is 13.8% (inactive). In addition, the mean signal in [10] is 222 (inactive). Also, the red/green cell ratio (normalised) in [11] is 1.09 (inactive). In addition, the normalised cell number in assay [11] (setting [15]) stood at 0.96; in [11] (setting [16]), 1.05. The z-score was -0.661 (inactive) and 0.117 (inactive) in [12] (setting [17]); -0.587 and 0.253 in [12] (setting [18]). Moreover, in assay [13], the remaining NAD is 10 nM (inactive). Moreover, the luciferase signal in [14] was 32 AU (inactive). The results for the log fold change Tl+ flux in the assay with F380Y, with F380Y/beta1 and with F380Y/beta2Delta were -0.0375 (inactive), -0.109 (inactive) and -0.0656 (inactive), respectively.
